High-throughput results (PubChem BioAssay)
Compounds with a hit are over-represented: about 19% of the library has one in this group of screens.
AMA1-RON2 inh = qHTS for Inhibitors of AMA1-RON; Towards Development of Antimalarial Drug Lead: Primary Screen; AlphaScreen AMA1-biotinylated RON2 peptide binding; Potency, µM (doses to about 58.2 µM), inactives show at the highest dose activity change, negative = inhibition, actives largely listed as inhibitors; hit rate 0.2% among 360,000;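 also: potency is read from the fitted curve at half-maximal effect; 0% = vehicle wells and -100% = peptide control; nearly all actives have a fitted effect of over 45% in size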
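AMA1 (3D7) with his tag at 25 nM final met compounds first, then biotinylated RON2 peptide at 25 nM; detection used donor plus acceptor beads, 10 µg/mL apiece, read by AlphaScreen after 30 min at room temperature.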
Pf growth 48h = Primary qHTS for delayed death inhibitors of the malarial parasite plastid, 48 hour incubation | P. falciparum luciferase growth in erythrocytes, 48 h | Potency, µM (titrated, usually from 28.7 µM), for the others: at the highest dose activity change, negative = inhibition, most hits filed as inhibitors | hit rate 5.9% among 310,000 | AID 504832, 2011; also: potency is read from the fitted curve at half-maximal effect; % is scaled to controls: 0 for no effect and ±100 for the full control effect
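Cell-based growth assay: transgenic P. falciparum expressing firefly luciferase, cultured in red cells within RPMI 1640 containing 0.5% w/v Albumax, 24 mM bicarbonate and gentamycin. A drop in luciferase activity indicates inhibition.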
CHX counter = Cycloheximide Counterscreen for Small Molecule Inhibitors of Shiga Toxin; cell reporter, cycloheximide protein synthesis inhibition counterscreen; max response, %; hit rate 12% among 300,000; AID 2314, 2010; in the data active = max response mostly above about 13%, no sharp cut-off; inactive = mostly below about 14%; also: read at 38.3 µM for the half of the compounds with a filed dose; 0% is about no effect
SARS PLpro yeast = qHTS of Yeast-based Assay for SARS-CoV PLP. S. cerevisiae expressing SARS-CoV PLpro, growth rescue. hit rate 0.19% among 330,000. Potency, µM (highest dose often 32.9 µM), without a hit: top-dose activity, positive = growth rescue, actives largely listed as activators. AID 485353, 2010; calls by dose curve; also: potency is read from the fitted curve at half-maximal effect; 0% is about no effect; nearly all actives have a fitted effect of over 55% in size
Pf growth 96h = Primary qHTS for delayed death inhibitors of the malarial parasite plastid, 96 hour incubation. P. falciparum luciferase reporter growth, 96 h. Potency, µM (top dose mostly 28.7 µM), for inactives: top-dose activity change, negative = inhibition, usual class: inhibitors. hit rate 6.9% among 320,000; also: potency is read from the fitted curve at half-maximal effect; % is scaled to controls: 0 for no effect and ±100 for the full control effect
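Two parasite generations (96 h, 37 C, 5% CO2) of compound exposure in infected erythrocytes (0.05% parasitemia, 2% hematocrit). Luciferase-reporter P. falciparum; decreased luminescence indicates inhibited growth, aimed at apicoplast-acting delayed death.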
Shiga inhibitor = A qHTS for Small Molecule Inhibitors of Shiga Toxin | Vero cells, Shiga toxin protein synthesis inhibition reporter | inhibition, % at 38.7 µM | hit rate 9.2% among 290,000; in the data active = inhibition mostly above about 28%, no sharp cut-off; inactive = mostly below about 43%; also: 0% is about no effect
Starred values were filed as active, the others as inactive; i = inactive; ? = inconclusive; . = not tested or not shown; [ ] = dose if it differs, or a comment. Unless noted, calls follow the shape of the dose curve; as a rule, active = well fitted curve in the direction sought with a large enough effect; inconclusive = small, poorly fitted or top-dose-only effect, or another doubt; inactive = no such curve, though single readings can be large; an effect the other way counts as inactive or inconclusive.

SMILES	AMA1-RON2 inh	Pf growth 48h	CHX counter	SARS PLpro yeast	Pf growth 96h	Shiga inhibitor
O=c1[nH]c(/C=C/c2ccccc2[N+](=O)[O-])nc2ccccc12	2.9%	26.3%	9.1	1.0%	-7.0%	-6.9
CC(C)CC(=O)C1CCCN(C(=O)c2ccc3oc(Cc4ccccc4)nc3c2)C1 (stereo not drawn)	5.7%	14.4%	10.5	-2.6%	17.6%	-5.8
COc1ccccc1CNCC(O)(c1ccc(Cl)cc1)c1ccc(Cl)cc1	42.7%	1.65µM*	-1.9	1.0%	1.65µM*	5.4
CC1CCCCN1CCNC(=O)c1ccc2c(c1)N(Cc1ccccc1)C(=O)c1ccccc1S2(=O)=O (stereo not drawn)	10.0%	5.22µM*	-4.2	0.5%	?	-9.5
COc1ccc(C(O)c2cnc(C)n2Cc2ccccc2)cc1 (stereo not drawn)	0.0%	.	.	.	.	.
COc1ccc(-c2cnc(C(O)c3ccc(CN4CCCCC4)cc3)[nH]2)cc1 (stereo not drawn)	6.8%	.	.	.	.	.
O=c1[nH]c(/C=C/c2cccc3ccccc23)nc2ccccc12	1.6%	?	27.4	0.4%	17.1%	46.2
CN(C)S(=O)(=O)c1cccc(NC(=O)c2cc([N+](=O)[O-])ccc2N2CCCCC2)c1	-0.3%	13.1µM*	.	-17.5%	?	.
Cc1ccccc1CS(=O)(=O)Cc1ccc(C(=O)NCCc2ccccc2)o1	10.2%	?	22.5*	?	-8.0%	12.2
COc1ccccc1CNC(=O)CSc1ccccc1	8.9%	-28.6%	18.7*	0.8%	25.6%	49.8*
Cc1ccc2oc(C(=O)N(C)CCC(O)c3ccccc3)c(C)c2c1 (stereo not drawn)	3.6%	0.0%	12.8	-1.0%	?	21.9*
Cc1ccccc1C(=O)O/N=C(\N)c1cccc([N+](=O)[O-])c1	-1.4%	-35.4%	65.4*	-24.4%	?	99.5*
COc1ccc(CC(=O)NCc2csc(-c3cccs3)n2)cc1OC	-9.4%	-22.4%	-1.7	0.5%	?	12.4
COc1ccc(-c2csc(Nc3cccc(C)n3)n2)cc1C	-3.2%	6.6%	55.9*	-4.2%	7.8%	79.2*
COC(=O)c1sccc1NC(=O)Nc1ccc(F)cc1	-9.9%	28.1%	29.8*	-14.9%	-12.2%	20.3
CC(=O)Nc1ccc(NC2=C/C(=N/S(=O)(=O)c3cccs3)c3ccccc3C2=O)cc1	-25.7%	0.147µM*	17.0	-0.5%	103.9%	5.1
Cc1ccccc1-c1nc(-c2cccnc2)no1	26.3%	198.2%	27.8*	5.8%	?	82.6*
Cc1cc(=O)n(Nc2ccccc2)c(O)c1C#N	11.2%	.	.	.	.	.
CCCSc1nc2cc(OC)c(OC)cc2c(=N)n1CCCN1CCOCC1	-20.2%	11.7µM*	-4.4	-0.8%	4.65µM*	17.4
COc1ccc(C(=O)NCC(c2ccco2)N2CCCCC2)cc1S(=O)(=O)Nc1ccc(C)cc1 (stereo not drawn)	-3.9%	.	.	.	.	.
Cc1nc(C)c(-c2csc(Nc3cccnc3)n2)s1	5.0%	18.5%	34.2*	-14.6%	.	37.7*
CCN(CC)S(=O)(=O)c1ccc(C(=O)NNC(=O)c2cccs2)cc1	36.4%	0.0%	3.0	10.3%	0.147µM*	10.1
Cc1cc(C)c([N+](=O)[O-])cc1NC(=O)CCSc1ccccc1Cl	5.9%	?	-0.9	14.4%	?	13.9
O=c1oc2ccc(Cl)cc2cc1-c1ccccc1	11.3%	8.7%	4.1	10.9%	88.2%	-2.1
CCn1c(CNc2nc3ccccc3n2C(C)C)nc2ccccc21	8.6%	?	-1.1	7.1%	11.7µM*	-11.0
SMILES	AMA1-RON2 inh	Pf growth 48h	CHX counter	SARS PLpro yeast	Pf growth 96h	Shiga inhibitor
CCSc1nnc(NC(=O)[C@H](C)NC(=O)c2ccccc2Cl)s1	-13.2%	1.2%	-0.8	-4.8%	5.7%	-6.0
CCS(=O)(=O)c1ccc2c(c1)N(S(C)(=O)=O)CC(C(=O)NC1CC1)O2 (stereo not drawn)	-5.9%	10.3%	-3.0	-1.6%	19.2%	-17.4
COc1ccc(N2CCN(CCNC(=O)c3ccc4c(c3)[nH]c(=S)n3c5ccccc5nc43)CC2)cc1	6.9%	?	-3.1	-7.4%	10.4µM*	3.9
COc1ccc(NC(=O)CSCC(=O)NCCc2ccccn2)cc1	53.1%	-3.4%	10.9	1.9%	11.6%	33.7
COc1ccc(-c2noc(CCC(=O)N3CCN(c4ccccc4F)CC3)n2)cc1	15.4%	.	.	0.7%	.	.
CCSc1nc(N)c2c(C)c(C)sc2n1	-0.6%	-10.6%	2.0	24.3%	-24.3%	21.0
CCC(CCC(=O)Nc1cccc([N+](=O)[O-])c1)C(=O)O (stereo not drawn)	-0.7%	4.8%	-2.0	0.7%	24.5%	-14.4
CC(=O)N1c2ccc(S(=O)(=O)N3CCC(C(=O)N4CCN(c5ccccc5F)CC4)CC3)cc2CC1C (stereo not drawn)	18.4%	?	-0.3	2.3%	?	-6.7
Cc1ccc(CN2C(=O)/C(=C\c3ccc(C(=O)NCc4cccnc4)cc3)Oc3ccccc32)cc1	.	?	1.6	14.0%	1.65µM*	-13.7
CC(=O)Nc1ccc(NC(=O)c2cccc(-c3cc4ccccc4oc3=O)c2)cc1	-3.9%	52.8%	31.2*	1.7%	87.2%	48.8
Cn1c(N)c(C(=O)CSc2nnc(C3CC3)n2N)c(=O)n(C)c1=O	0.8%	7.2%	.	-3.3%	0.0%	.
CCN(Cc1ccccc1)C(c1ccc(C)cc1)c1nnnn1C(C)(C)C (stereo not drawn)	-12.7%	.	-1.1	-2.2%	8.28µM*	-16.2
COc1ccc(C(=O)Nc2cc(C)nn2-c2cccc(F)c2)cc1OC	-2.9%	17.7%	-4.2	-1.5%	?	-8.7
O=c1[nH]cnc2c1ncn2C1OC(CO)CC1F (stereo not drawn)	4.2%	.	.	.	.	.
O=C(Nc1ccc(N2CCOCC2)cc1)c1cnsn1	-3.8%	-13.7%	0.7	-5.9%	-0.2%	-13.3
COC(=O)C(Cc1ccc(O)cc1)NC(=O)Cn1cc(C)c(=O)[nH]c1=O (stereo not drawn)	6.6%	.	.	.	.	.
COc1ccccc1/C=C/C(=O)OCC(=O)NC1CCCCCCC1	12.3%	.	.	-11.0%	.	.
CCCCn1c(N)c(N(CC(C)C)C(=O)C2CCN(S(=O)(=O)c3ccccc3)CC2)c(=O)[nH]c1=O	2.2%	?	.	6.7%	?	.
C=CCOC(=O)CN1C(=O)c2ccccc2C1=O	-3.7%	28.6%	10.0	7.9%	-19.7%	14.9
CC1CCc2sc(NC(=O)C3CC(Cl)=CCC3C(=O)O)c(C#N)c2C1 (stereo not drawn)	-7.5%	4.3%	-4.0	1.0%	-0.7%	-2.9
Cc1nc(-c2noc(-c3cccc(Cl)c3)n2)c(C(F)(F)F)o1	-27.0%	34.1%	4.5	-0.3%	54.2%	18.3
Cc1ccc2c(c1)Cc1nc3ccccc3nc1-2	27.0%	i	2.6	-15.8%	?	52.2
CCCCNC(=O)Cn1c(=O)n(C)c2ccccc21	-6.5%	17.2%	-2.8	19.4%	7.38µM*	16.9
